# Experimental data as given in PubChem BioAssay (NCATS).
# Where “and” joins values, the source holds several entries; their conditions need not be identical. Identical values can stand only once. Results filed as inconclusive are left out. Values without a mark were called inactive. Calls of active or inactive are those of the source. Calls follow the shape of the dose curve; as a rule, active = well fitted inhibition curve with a large enough effect; inconclusive = small, poorly fitted or top-dose-only effect; inactive = flat fitted curve, though single readings scatter. Starred links: 1 amine or outer side, 2 acyl side, 3 side chain; linkers in the order of their positions; H or OH if unused. Positions of bridges follow the written chain, without caps; N, C: chain ends. Non-standard residues stand in square brackets, D forms with d. Residues, ends and D or L forms follow the SMILES beside them. Chains are numbered I, II in the order given. Actinocin(9to1) = Cc1c2oc3c(C)ccc(C(=O)[*:1])c3nc-2c(C(=O)[*:2])c(N)c1=O; NMeV = CN[CH](C(=O)O)C(C)C; Sar = CNCC(=O)O
# Tests used:
# CRL-7250 = normal cell line; test: Cytotoxic Profiling of Annotated Libraries Using Quantitative High-Throughput Screening (AID 1296008); conditions: Five cell lines viability, CellTiter-Glo ATP luminescence, 48-72 h; max response: hits give low values
# In short: (§1)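 Compounds were pin-transferred onto cells and incubated 48 or 72 hr at 37 degree Celsius, 95% humidity. CellTiter-Glo was added, plates sat 10 min at room temperature, then ATP-coupled luminescence was imaged as the viability read-out.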
# HEK293 = test: as above; conditions: Five cell lines viability, CellTiter-Glo ATP luminescence, 48-72 h; max response: hits give low values
# In short: as §1
# KB-3-1 = test: as above; conditions: Five cell lines viability, CellTiter-Glo ATP luminescence, 48-72 h; max response: hits give low values
# In short: as §1
# HaCat [1] = test: as above; conditions: Five cell lines viability, CellTiter-Glo ATP luminescence, 48-72 h; max response: hits give low values
# In short: as §1
# NIH3T3 = test: as above; conditions: Five cell lines viability, CellTiter-Glo ATP luminescence, 48-72 h; max response: hits give low values
# In short: as §1
# MCC-26 = test: qHTS assay to identify novel small-molecules to repurpose for Merkel cell carcinoma treatment (AID 1296009); conditions: MCC and control cell lines, CellTiter-Glo viability, 72 h; series mostly up to 46 µM
# In short: (§2)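 Cells exposed to NPC (8-point) and MIPE (11-point) compound dilutions for 72 hr at 37 degree celsius; viability read by CellTiter-Glo luminescence, normalized to no-cell and DMSO in-plate controls.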
# MCC-13 = test: as above; conditions: MCC and control cell lines, CellTiter-Glo viability, 72 h; series mostly up to 46 µM
# In short: as §2
# HEK293T = test: as above; conditions: MCC and control cell lines, CellTiter-Glo viability, 72 h; series mostly up to 44.8 µM
# In short: as §2
# HACAT [2] = test: as above; conditions: MCC and control cell lines, CellTiter-Glo viability, 72 h; at 44.8 µM (top of the series) unless noted
# In short: as §2
# % is scaled to controls: 0 for no effect and ±100 for the full control effect; potency is read from the fitted curve at half-maximal effect.
# Also: nearly all actives have a fitted effect of over 60% in size.
smiles,measurement,setting,value
Cc1ccc2nc(NCCN)c3ncc(C)n3c2c1,Potency,CRL-7250,16600 nM (active)
same,Potency,HEK293,4180 nM (active)
same,Potency,KB-3-1,3.32 µM (active)
Nc1nc(=O)n([C@H]2C[C@H](O)[C@@H](CO)O2)cc1F,outcome,CRL-7250,inactive
same,Potency,HEK293,74.3 nM (active)
same,Potency,HaCat [1],11.8 nM (active)
same,Potency,KB-3-1,11.8 µM (active)
same,Potency,NIH3T3,8.3 nM (active)
same,Potency,MCC-26,inactive
COc1cc(C=CC(=O)CC(=O)C=Cc2ccc(O)c(OC)c2)ccc1O,Potency,CRL-7250,34000 nM (active)
same,Potency,HEK293,24100 nM (active)
same,Potency,KB-3-1,38.2 µM (active)
CCOC(=O)C1=C(C)NC(=S)NC1c1cccc(O)c1 (stereo not given),max response,CRL-7250,-18.5%
same,Potency,HEK293,13.2 nM (active)
same,max response,HaCat [1],-10%
same,Potency,KB-3-1,0.0469 µM (active)
same,Potency,MCC-13,1480 nM (active)
Cc1cc(C(=O)NOCCO)c(Nc2ccc(I)cc2F)n(C)c1=O,Potency,CRL-7250,743 nM (active)
same,max response,HEK293,-3.43%
same,max response,HaCat [1],-66.6%
same,max response,KB-3-1,-2.94%
same,Potency,MCC-26,inactive
CN(CC(=O)N(Cc1ccc(C2CCCCC2)cc1)c1ccc(C(=O)O)c(O)c1)S(=O)(=O)c1c(F)c(F)c(F)c(F)c1F,outcome,CRL-7250,inactive
same,outcome,HEK293,inactive
same,max response,HaCat [1],-3.31%
same,outcome,NIH3T3,inactive
same,Potency,HEK293T,inactive
same,Potency,MCC-26,inactive
CS[C@H]1SC[C@@H]2C(=O)N(C)[C@H](C(C)C)C(=O)OC[C@H](NC(=O)c3cnc4ccccc4n3)C(=O)N[C@H](C)C(=O)N(C)[C@@H]1C(=O)N(C)[C@H](C(C)C)C(=O)OC[C@H](NC(=O)c1cnc3ccccc3n1)C(=O)N[C@H](C)C(=O)N2C,Potency,CRL-7250,7.4 nM (active)
same,Potency,HEK293,5.3 nM (active)
same,Potency,HaCat [1],11.8 nM (active)
same,Potency,MCC-13,29.6 nM (active)
Oc1cc(-c2nc(-c3ccccc3)[nH]c2-c2ccncc2)ccc1Cl,max response,CRL-7250,-23.8%
same,Potency,HEK293,23500 nM (active)
same,max response,KB-3-1,-18.3%
O=C(c1ccc(F)cc1)N1CCC[C@H](c2nc(-c3ccc(F)cc3)no2)C1,max response,CRL-7250,3.37%
same,max response,HEK293,-0.935%
same,outcome,HaCat [1],inactive
same,outcome,NIH3T3,inactive
same,outcome,HACAT [2],inactive
same,Potency,MCC-13,inactive
same,Potency,MCC-26,inactive
CC[C@H]1OC(=O)[C@H](C)[C@@H](O[C@H]2C[C@@](C)(OC)[C@@H](O)[C@H](C)O2)[C@H](C)[C@@H](O[C@@H]2O[C@H](C)C[C@H](N(C)C)[C@@H]2O)[C@](C)(OC)C[C@@H](C)C(=O)[C@H](C)[C@@H](O)[C@]1(C)O,max response,CRL-7250,4.09%
same,max response,HEK293,-15.9%
same,max response,HaCat [1],3.25%
same,max response,KB-3-1,-5.56%
same,outcome,NIH3T3,inactive
same,Potency,MCC-13,inactive
same,Potency,MCC-26,inactive
COC1=C2C[C@@H](C)C[C@H](OC)[C@@H](O)[C@@H](C)C=C(C)[C@H](OC(N)=O)[C@@H](OC)C=CC=C(C)C(=O)NC(=CC1=O)C2=O,Potency,CRL-7250,7430 nM (active)
same,Potency,HEK293,4690 nM (active)
same,Potency,KB-3-1,2.09 µM (active)
same,Potency,NIH3T3,9350 nM (active)
CC[C@H](CC[C@@H](C)[C@H]1CC[C@H]2[C@@H]3CC=C4C[C@@H](O)CC[C@]4(C)[C@@H]3CC[C@]12C)C(C)C,max response,CRL-7250,-0.624%
same,max response,HEK293,-8.75%
same,max response,HaCat [1],4.34%
same,max response,KB-3-1,-7.92%
same,max response,NIH3T3,4.37%
same,Potency,MCC-13,inactive
same,Potency,MCC-26,inactive
NC(=O)c1ncn([C@@H]2O[C@H](CO)[C@@H](O)[C@@H]2O)c1O,max response,CRL-7250,-0.101%
same,max response,HEK293,1.7%
same,max response,HaCat [1],4.1%
same,max response,KB-3-1,6.36%
same,Potency,MCC-13,inactive
same,Potency,MCC-26,inactive
"Cc1c2oc3c(C)ccc(C(=O)NC4C(=O)NC(C(C)C)C(=O)N5CCCC5C(=O)N(C)CC(=O)N(C)C(C(C)C)C(=O)OC4C)c3nc-2c(C(=O)NC2C(=O)NC(C(C)C)C(=O)N3CCCC3C(=O)N(C)CC(=O)N(C)C(C(C)C)C(=O)OC2C)c(N)c1=O (stereo not given) (I: TVP[Sar][NMeV] / II: TVP[Sar][NMeV]; ester I:1-I:C, II:1-II:C; linker I:N-II:N via Actinocin(9to1); configuration not given here)",max response,CRL-7250,-99.9%
same,max response,HEK293,-93.3%
same,max response,HaCat [1],-104%
same,Potency,KB-3-1,6.62e-05 µM (active)
same,max response,NIH3T3,-100%
same,Potency,MCC-13,inactive
same,Potency,MCC-26,inactive
COc1cc(C(=O)NC2CCN(C)CC2)ccc1Nc1ncc2c(n1)N(C1CCCC1)CCC(=O)N2C(C)C,max response,CRL-7250,-17.1%
same,Potency,HEK293,8330 nM (active)
same,max response,HaCat [1],-42.1%
same,Potency,NIH3T3,1320 nM (active)
Cc1cnc(Nc2ccc(CN3CCOCC3)cc2)nc1Nc1cccc(S(=O)(=O)NC(C)(C)C)c1,Potency,CRL-7250,3.32 µM (active) and 4.61 µM (active)
same,Potency,HEK293,3660 nM (active)
same,Potency,HaCat [1],2.64 µM (active) and 2.31 µM (active)
same,Potency,KB-3-1,4.18 µM (active) and 1.46 µM (active)
same,Potency,MCC-13,13200 nM (active)
same,Potency,MCC-26,8330 nM (active)
C=CC(=O)Nc1cccc(Nc2nc(NC3CCC(N(C)C)CC3)nc3c2ncn3C(C)C)c1 (stereo not given),Potency,CRL-7250,590 nM (active)
same,Potency,HEK293,1320 nM (active)
same,Potency,HaCat [1],7430 nM (active)
same,Potency,NIH3T3,14800 nM (active)
Cc1cnc(Nc2ccc(N3CCN(C)CC3)cc2)nc1Nc1cccc(S(=O)(=O)NC(C)(C)C)c1,Potency,CRL-7250,1480 nM (active)
same,Potency,HEK293,4690 nM (active)
same,Potency,HaCat [1],296 nM (active)
same,Potency,NIH3T3,4180 nM (active)
same,Potency,MCC-13,16600 nM (active)
same,Potency,MCC-26,8330 nM (active)
O=c1[nH]c(=O)n([C@H]2C[C@@H](O)[C@@H](CO)O2)cc1C=CBr,max response,CRL-7250,-10.9%
same,max response,HEK293,-1.26%
same,max response,HaCat [1],-10.4%
same,outcome,KB-3-1,inactive
same,outcome,NIH3T3,inactive
same,Potency,MCC-13,inactive
same,Potency,MCC-26,inactive
COc1cc2c(cc1OC)[C@@H]1C(=O)c3ccc4c(c3O[C@@H]1CO2)C=CC(C)(C)O4,Potency,CRL-7250,14.8 nM (active)
same,Potency,HEK293,52.6 nM (active)
same,max response,HaCat [1],-2.92%
same,Potency,MCC-13,inactive
same,Potency,MCC-26,inactive
CCC(C=C[C@@H]1OC(=O)C=C[C@H]1C)=C[C@H](C)CC=CC(C)=C[C@@H](C)C(=O)[C@@H](C)[C@H](O)[C@@H](C)CC(C)=CC(=O)O,Potency,CRL-7250,55.3 nM (active)
same,Potency,HEK293,17.5 nM (active)
same,Potency,HaCat [1],110 nM (active)
same,Potency,NIH3T3,124 nM (active)
same,Potency,MCC-13,98.4 nM (active)
